According to PubChem BioAssay:
Calls of active or inactive are those of the source.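 How the source made its calls, unless noted: active means inhibition of the reporter signal at or above 50%; inactive means inhibition below 50%.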

Key:
[1] = inhibitors of TNFa-induced NFkB p65 translocation, primary screen, imaging, HUVEC, MLSMR starter and 10KST1 sets (AID 438;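 active means inhibition above 20% together with a positive visual image hit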;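 further: compound added about 3h40 before a 20 min TNFalpha stimulation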;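 on inhibition: signal is the nuclear over cytoplasmic p65 intensity ratio per well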); details: HUVEC TNFa-induced p65 nuclear translocation; cell count: measured here: nuclei count (cytotoxicity indicator), at 2.08 µM; inhibition: at 2 µM, stronger effect = higher value, 0% TNFa-plus-vehicle, 100% no-TNFa wells
[2] = inhibitors of mutant huntingtin aggregation, primary screen, imaging, exon1htt(103Q)mCFP cells, high-content imaging (AID 483;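 active means visual image review flags a hit and inhibition of aggregation exceeds 20%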;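 further: compound exposure lasted 3 days before fixation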;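 on nuclei count: percent of the per-plate median nuclei count of sample wells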); details: exon1htt(103Q)mCFP cell line, aggregate imaging, at 2 µM; inhibition of aggregation: stronger effect = higher value; nuclei count: measured here: cell count, toxicity
[3] = inhibitors of E-selectin induction by TNFa, primary screen, imaging, HUVEC, immunofluorescence, MLSMR starter and 10KST1 sets (AID 487;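 active means visually confirmed hit in the image check and inhibition above 20%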;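 on inhibition: signal is fraction of cell area covered by stained E-selectin grains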;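 on nuclei count: 100% = median nuclei count of all wells on the same plate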); details: HUVEC TNFalpha-induced E-selectin immunofluorescence imaging, at 2 µM; inhibition: stronger effect = higher value; nuclei count: measured here: cell number, toxicity
[4] = biological target: Voltage-gated potassium channel subunit beta-2 (Rattus norvegicus) (UniProt P62483); experiment: KvBeta enzyme negative modulators, primary screen, biochemical, NADPH fluorescence (AID 622;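 active means fluorescence slope higher than the sample average by over 3 SD, cut at about -0.22 in these data, passing the limit was not always enough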;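 further: slope of raw intensity against log time taken from 70 to 1610 s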); details: recombinant KvBeta, 4-cyanobenzaldehyde reduction, at 10 µM, stronger effect = higher value
Sequence of Voltage-gated potassium channel subunit beta-2 (Rattus norvegicus) (P62483 whole entry, looked up): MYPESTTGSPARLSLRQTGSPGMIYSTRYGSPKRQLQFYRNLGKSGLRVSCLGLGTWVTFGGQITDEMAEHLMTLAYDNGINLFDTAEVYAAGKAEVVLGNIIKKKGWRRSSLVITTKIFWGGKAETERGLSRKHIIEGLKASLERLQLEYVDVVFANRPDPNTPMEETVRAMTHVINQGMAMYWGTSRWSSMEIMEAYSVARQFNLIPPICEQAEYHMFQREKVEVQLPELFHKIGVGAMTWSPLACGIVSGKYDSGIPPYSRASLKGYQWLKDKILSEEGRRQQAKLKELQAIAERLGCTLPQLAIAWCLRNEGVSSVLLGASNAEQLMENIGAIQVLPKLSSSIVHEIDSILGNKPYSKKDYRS

[5] = biological target: Voltage-gated potassium channel subunit beta-2 (Rattus norvegicus) (UniProt P62483); experiment: KvBeta positive modulators, primary screen, biochemical, NADPH fluorescence (AID 623;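 active means NADPH fluorescence slope more negative than the mean of all samples by about 3 SD, 99.7% confidence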;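 further: fluorescence intensity change per second fitted from 20 to 320 s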); details: Recombinant KvBeta, NADPH fluorescence decrease slope, 10 min; at 10 µM; stronger effect = lower value
[6] = biological target: Alpha-2C adrenergic receptor (Homo sapiens) (UniProt P18825); experiment: modulators of alpha2C/GIRK thallium flux, primary screen, cell-based, HEK293 alpha2C/GIRK1/2 (AID 624;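 active means fluorescence slope after compound addition differing from the mean of all screened samples at 99.7% confidence, in either direction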;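 further: slope of fluorescence ratio to pre-addition baseline per second over 15 to 24 s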); details: thallium flux BTC fluorescence, at 10 µM, actives lie on both sides
Sequence of Alpha-2C adrenergic receptor (Homo sapiens) (P18825 whole entry, looked up): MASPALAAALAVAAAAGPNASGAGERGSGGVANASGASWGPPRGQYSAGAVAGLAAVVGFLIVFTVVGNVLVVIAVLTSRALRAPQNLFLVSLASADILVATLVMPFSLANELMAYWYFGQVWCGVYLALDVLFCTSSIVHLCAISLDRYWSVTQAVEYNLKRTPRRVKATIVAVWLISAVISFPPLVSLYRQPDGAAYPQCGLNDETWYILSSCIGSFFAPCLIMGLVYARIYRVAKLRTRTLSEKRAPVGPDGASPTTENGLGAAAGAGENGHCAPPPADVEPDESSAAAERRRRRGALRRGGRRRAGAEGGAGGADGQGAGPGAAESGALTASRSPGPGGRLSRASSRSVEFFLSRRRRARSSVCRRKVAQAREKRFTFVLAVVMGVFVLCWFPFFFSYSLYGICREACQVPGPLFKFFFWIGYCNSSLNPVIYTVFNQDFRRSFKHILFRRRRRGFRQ

[7] = inhibitors of Sendai virus-induced IRF3 signaling, primary screen, TLR/RLR signaling modifier project, cell-based, Sendai virus stimulus, luciferase, 10K MLSCN set (AID 602276;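 active means inhibition at or above 50% at 10 µM; inactive means inhibition below 50%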;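 further: firefly luciferase from ISG56 promoter only with Renilla not read in this screen; 0% = Sendai virus plus DMSO and 100% = medium plus DMSO without virus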); details: HEK293 RL24 IRF3 luciferase reporter, at 10 µM, stronger effect = higher value
[8] = inhibitors of poly I:C-induced TLR3 signaling, primary screen, cell-based, poly I:C stimulus, luciferase, 10K MLSCN set (AID 602277); details: HEK293-TLR3 RL24 IRF3 luciferase reporter, at 10 µM, stronger effect = higher value

SMILES | cell count [1] | inhibition [1] | inhibition of aggregation [2] | nuclei count [2] [%] | inhibition [3] | nuclei count [3] [%] | fluorescence slope [4] | NADPH fluorescence slope [5] | slope [6] | inhibition [7] | inhibition [8]
CN(C(=O)c1cc2sccc2n1C)C1CCCCC1 | 227 | 1% (inactive) | 5.1% (inactive) | 80.1 | -64% (inactive) | 116 | -0.487 (inactive) | 2.7e-05 (inactive) | 0.00503 (inactive) | -56.2% (inactive) | -93.3% (inactive)
CC(=O)C(Sc1ncnc2c1nnn2-c1ccc(F)cc1)C(=O)N(C)C (stereo unspecified) | 464 | -2.2% (inactive) | 2.3% (inactive) | 89.3 | -51.7% (inactive) | 114 | -0.492 (inactive) | -1.7e-05 (inactive) | 0.00752 (inactive) | -3.3% (inactive) | -23.2% (inactive)
CCOC(=O)c1ccc(NS(=O)(=O)c2ccc3c(c2)oc(=O)n3C)cc1 | 467 | 1.3% (inactive) | 25.3% (inactive) | 72.9 | 10.3% (inactive) | 107 | -0.602 (inactive) | -1.1e-05 (inactive) | 0.00688 (inactive) | -7.08% (inactive) | 14% (inactive)
CC(Oc1ccccc1)C(=O)NC1CC(C)(C)NC(C)(C)C1 (stereo unspecified) | 386 | 0.2% (inactive) | 4.3% (inactive) | 89.9 | 13.8% (inactive) | 102 | -0.261 (inactive) | -3.5e-05 (inactive) | 0.00587 (inactive) | 17.4% (inactive) | 26.2% (inactive)
Cc1csc(NC(=O)c2ccoc2C)n1 | 435 | 1.3% (inactive) | -7.1% (inactive) | 90.7 | 9% (inactive) | 97.9 | -0.534 (inactive) | 2.1e-05 (inactive) | 0.00451 (inactive) | -53.3% (inactive) | -87.5% (inactive)
Cc1ccc(S(=O)(=O)C(C#N)c2nc3ccccc3nc2N2CCCCC2)cc1 (stereo unspecified) | 273 | 10.9% (inactive) | 8.3% (inactive) | 98.6 | -0.3% (inactive) | 103 | -0.364 (inactive) | 2e-06 (inactive) | 0.00764 (inactive) | 11.2% (inactive) | 22.6% (inactive)
CCc1nnc(NC(=O)CN2CCN(c3ccccc3OC)CC2)s1 | 287 | 6.2% (inactive) | -10% (inactive) | 102 | 3.6% (inactive) | 97.4 | -0.616 (inactive) | -2e-05 (inactive) | 0.00643 (inactive) | 7.27% (inactive) | 27.9% (inactive)
COC(=O)CNc1nc(C2CC2)nc2c1nnn2Cc1ccccc1Cl | 459 | 8.3% (inactive) | -0.3% (inactive) | 83.5 | 16.5% (inactive) | 97.5 | -0.479 (inactive) | -0.000128 (inactive) | 0.00514 (inactive) | 18.2% (inactive) | 17.8% (inactive)
CCOC(=O)c1[nH]c(=O)c2ccccc2c1O | 367 | -3.9% (inactive) | 2.9% (inactive) | 96.9 | -0.2% (inactive) | 116 | -0.512 (inactive) | -1.7e-05 (inactive) | 0.00472 (inactive) | -11.9% (inactive) | -8.42% (inactive)
COc1ccc(CCNC(=O)C2CCN(C(=O)N(C)C)CC2)cc1OC | 618 | 0.9% (inactive) | 3.5% (inactive) | 44.3 | -74.3% (inactive) | 106 | -0.386 (inactive) | -1.9e-05 (inactive) | 0.00486 (inactive) | 6.71% (inactive) | -1.45% (inactive)
CN(C(=O)c1ccco1)c1nnc(C23CC4CC(CC(C4)C2)C3)s1 | 681 | -10% (inactive) | -1.7% (inactive) | 110 | -1.5% (inactive) | 126 | -0.408 (inactive) | -1.5e-05 (inactive) | 0.00459 (inactive) | -30.3% (inactive) | -32.2% (inactive)
CCCSC1=C(C#N)C(c2cc(OC)ccc2OC)CC(=O)N1 (stereo unspecified) | 674 | 5.8% (inactive) | 10.8% (inactive) | 114 | -61.3% (inactive) | 116 | -0.518 (inactive) | -4.2e-05 (inactive) | 0.00728 (inactive) | 18.1% (inactive) | 25.8% (inactive)
COc1cccc(C2CC(c3ccc(C)cc3)n3nc(N)nc3N2)c1 (stereo unspecified) | 510 | -0.9% (inactive) | -5.2% (inactive) | 106 | -34.1% (inactive) | 106 | -0.615 (inactive) | -2.8e-06 (inactive) | 0.00794 (inactive) | 9.08% (inactive) | 24.7% (inactive)
Cn1cccc1Cc1nnc(SCC(=O)NCc2ccc(F)cc2)n1-c1ccc(F)cc1 | 767 | -7.4% (inactive) | 20% (inactive) | 139 | -56.2% (inactive) | 116 | -0.579 (inactive) | 8.6e-06 (inactive) | 0.00663 (inactive) | -4.39% (inactive) | 9.66% (inactive)
Cc1cccc(N2C(=O)CC(N(C(=O)c3ccco3)c3cccc(C)c3)C2=O)c1 (stereo unspecified) | 641 | -9.3% (inactive) | -5.2% (inactive) | 99 | -156% (inactive) | 102 | -0.504 (inactive) | -5.1e-05 (inactive) | 0.00488 (inactive) | 13.6% (inactive) | 19% (inactive)
CCOC(=O)c1c(NC(=O)Cn2c(=O)oc3ccccc32)oc(C)c1C(C)=O | 365 | -5.4% (inactive) | -18.8% (inactive) | 74.1 | 1.9% (inactive) | 119 | -0.484 (inactive) | 1.5e-05 (inactive) | 0.00454 (inactive) | 5.7% (inactive) | 11.9% (inactive)
CS(=O)(=O)NCC(c1cccnc1)N1CCN(c2ccc(F)cc2)CC1 (stereo unspecified) | 250 | -10.2% (inactive) | 15.1% (inactive) | 33.8 | 27.3% (inactive) | 72.4 | -0.34 (inactive) | -4.2e-05 (inactive) | 0.00483 (inactive) | -3.05% (inactive) | 1.56% (inactive)
Cc1ccc(OCCC(=O)OCC(=O)C(C)(C)C)cc1 | 542 | -8.3% (inactive) | -6.7% (inactive) | 101 | -9.5% (inactive) | 131 | -0.365 (inactive) | -5.3e-05 (inactive) | 0.0062 (inactive) | 12.7% (inactive) | 27.5% (inactive)
COc1ccc(C)cc1NCc1cccc(OC)c1OC | 335 | -7% (inactive) | 7% (inactive) | 111 | -41.1% (inactive) | 110 | -0.496 (inactive) | -2.7e-05 (inactive) | 0.00476 (inactive) | -7.74% (inactive) | 24.1% (inactive)
O=C(C1CCCN(S(=O)(=O)c2cccnc2)C1)N1CCn2c1nc1ccccc12 (stereo unspecified) | 639 | -11.6% (inactive) | -20.6% (inactive) | 112 | -57.5% (inactive) | 107 | -0.595 (inactive) | -2.6e-05 (inactive) | 0.00573 (inactive) | -7.64% (inactive) | -1.49% (inactive)
CCn1c(=S)ccc2ccc(OC)cc21 | 296 | 5.3% (inactive) | -4.2% (inactive) | 77.6 | -13.4% (inactive) | 120 | -0.599 (inactive) | -9.6e-06 (inactive) | 0.0055 (inactive) | -6.3% (inactive) | 29% (inactive)
CCOc1cc(NC(=O)c2ccco2)c(OCC)cc1NC(=O)Cc1cccc(OC)c1 | 592 | -14.5% (inactive) | -4.3% (inactive) | 107 | 22.4% (inactive) | 102 | -0.397 (inactive) | -5.1e-05 (inactive) | 0.00431 (inactive) | -6.51% (inactive) | -45.9% (inactive)
COc1ccc(NC(=O)C(C)NS(=O)(=O)c2ccc(NC(C)=O)cc2)cc1Cl (stereo unspecified) | 788 | 2.8% (inactive) | -14.8% (inactive) | 105 | 6.9% (inactive) | 113 | -0.34 (inactive) | 2.4e-05 (inactive) | 0.00739 (inactive) | 12.1% (inactive) | 7.34% (inactive)
CCN1CCCC1CNC(=O)c1cc2c(=O)n(C)c3ccccc3c2n1C (stereo unspecified) | 656 | -5% (inactive) | -28.9% (inactive) | 113 | -41.6% (inactive) | 114 | -0.55 (inactive) | 2.6e-06 (inactive) | 0.00775 (inactive) | 2.48% (inactive) | 40.8% (inactive)
CCOC(=O)Cc1nnc(NC(=O)c2ncn[nH]2)s1 | 343 | 0.2% (inactive) | -4.6% (inactive) | 99.8 | -5.5% (inactive) | 119 | -0.438 (inactive) | -5.2e-05 (inactive) | 0.00725 (inactive) | -0.284% (inactive) | 5.11% (inactive)
CC(=O)NC(Cc1ccccc1)C(=O)NC1CCN(C(=O)c2cnccn2)CC1 (stereo unspecified) | 991 | -1% (inactive) | -7% (inactive) | 136 | -54.3% (inactive) | 120 | -0.48 (inactive) | -2.5e-05 (inactive) | 0.00556 (inactive) | 12.1% (inactive) | 28.6% (inactive)
